Reference: PubChem BioAssay (Tox21)
Records with an inconclusive call do not appear. Activity calls are given as the source filed them. Unless noted, calls follow the shape of the full dose curve.

Legend:
[1] = Nuclear factor erythroid 2-related factor 2/antioxidant responsive element (Nrf2/ARE) small molecule agonists: qHTS cell viability counter screen in human keratinocytes (AID 1919968; active = well fitted curve in the direction sought with a large enough effect in the repeat runs; an effect the other way counts as inactive or inconclusive; also: nearly all actives have a fitted effect of over 55% in size; also: potency is read from the fitted curve at half-maximal effect)
How it was run: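 Cells of the KeratinoSens line were plated at 1,500 per well and left for 5 h before compound transfer from DMSO stocks. After a 23 h incubation (37 C, 5% CO2), CellTiter-Fluor was added. Signal was taken as fluorescence intensity 1 h later.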

[2] = target: Gonadotropin-releasing hormone receptor (Homo sapiens) (UniProt P30968); assay: Human gonadotropin-releasing hormone receptor (GnRHR) small molecule agonists, calcium flux assay in GnRHR-HEK293 cells (AID 1920063); also: nearly all actives have a fitted effect of over 35% in size; also: potency is read from the fitted curve at half-maximal effect
Gonadotropin-releasing hormone receptor (Homo sapiens), sequence (P30968 whole entry, looked up): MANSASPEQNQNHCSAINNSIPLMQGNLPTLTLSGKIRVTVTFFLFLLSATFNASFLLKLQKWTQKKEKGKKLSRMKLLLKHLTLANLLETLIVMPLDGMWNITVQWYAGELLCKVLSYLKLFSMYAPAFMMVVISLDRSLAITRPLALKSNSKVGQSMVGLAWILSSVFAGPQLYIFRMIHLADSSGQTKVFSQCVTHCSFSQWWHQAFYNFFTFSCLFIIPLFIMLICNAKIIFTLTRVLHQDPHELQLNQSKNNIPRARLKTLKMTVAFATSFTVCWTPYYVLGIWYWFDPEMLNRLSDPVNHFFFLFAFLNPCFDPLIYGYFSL
How it was run: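 Compounds dissolved in DMSO are pin-transferred onto dye-loaded GnRHR-HEK293 cells, which were seeded 18 h before at 37 C/5% CO2. Calcium signal is read as fluorescence intensity at 1 s intervals for 3 min.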

[3] = target: KiSS-1 receptor (Homo sapiens) (UniProt Q969F8); assay: Human kisspeptin (KISS1R) small molecule agonists, calcium flux assay in KISS1R-HEK293 cells (AID 1920064; active = well fitted curve in the direction sought with a large enough effect in the repeat runs; an effect the other way counts as inactive or inconclusive)
KiSS-1 receptor (Homo sapiens), sequence (Q969F8 whole entry, looked up): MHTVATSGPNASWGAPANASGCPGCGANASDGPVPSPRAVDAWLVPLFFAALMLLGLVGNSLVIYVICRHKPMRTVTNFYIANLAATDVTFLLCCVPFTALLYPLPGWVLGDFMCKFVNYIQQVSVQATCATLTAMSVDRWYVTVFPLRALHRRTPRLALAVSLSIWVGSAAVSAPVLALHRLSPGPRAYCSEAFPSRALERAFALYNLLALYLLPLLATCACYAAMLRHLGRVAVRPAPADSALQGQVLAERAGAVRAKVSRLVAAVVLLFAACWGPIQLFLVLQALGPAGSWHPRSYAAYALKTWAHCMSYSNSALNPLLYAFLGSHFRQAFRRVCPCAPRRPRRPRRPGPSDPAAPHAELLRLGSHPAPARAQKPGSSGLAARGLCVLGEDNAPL
How it was run: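 Cell line: HEK293, stable human KISS1R. Dye loading 1 h at 37 C after 18 h culture. Read: kinetic fluorescence, 480/540 nm, 3 min at 1 s intervals.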

[4] = G protein-coupled receptor (GPCR) small molecule agonists, calcium flux assay: HEK293 wild type cell line counter screen (AID 1920065)
How it was run: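 Tox21 10K compounds, 15 concentrations each in triplicate, pin-transferred in DMSO onto dye-loaded cells; kinetic read at 480/540 nm for 3 min, 1 s intervals.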

[5] = p53 small molecule agonists, cell-based qHTS assay with human liver microsomes (AID 1963577)
How it was run: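 Compounds act here after metabolic activation: human liver microsomes and NADPH, both at 0.5 mg/mL final, were co-added to p53RE-bla cells. Incubation ran 16 h at 37 C, followed by LiveBLAzer detection.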

[6] = p53 small molecule agonists, cell-based qHTS assay with rat liver microsomes (AID 1963578)
How it was run: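 Read-out is beta-lactamase reporter fluorescence (LiveBLAzer, 2 h, room temperature, dark) in p53RE-bla cells treated 16 h at 37 C with compound, rat liver microsomes and NADPH, both 0.5 mg/mL final.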

[7] = p53 small molecule agonists, cell-based qHTS assay with human liver microsomes: qHTS cell viability counter screen (AID 1963579); also: nearly all actives have a fitted effect of over 45% in size
How it was run: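 Cells carrying the p53 response-element beta-lactamase reporter are treated for 16 h at 37 C with test compounds in the presence of human liver microsomes and NADPH (both 0.5 mg/mL final); ATP-based CellTiter-Glo luminescence then reports viability.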

[8] = p53 small molecule agonists, cell-based qHTS assay with rat liver microsomes: qHTS cell viability counter screen (AID 1963580); also: nearly all actives have a fitted effect of over 45% in size; also: potency is read from the fitted curve at half-maximal effect
How it was run: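 Cytotoxicity counter screen: intracellular ATP read by CellTiter-Glo luminescence in the p53 reporter wells. HCT-116 p53RE-bla cells were treated for 16 h at 37 C alongside rat liver microsomes and NADPH, each 0.5 mg/mL final.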

[9] = p53 small molecule agonists, cell-based qHTS assay: qHTS cell viability counter screen (AID 1963581); also: nearly all actives have a fitted effect of over 45% in size
How it was run: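 ATP content measured by luminescence in HCT-116 p53RE-bla cells treated 16 h at 37 C, same wells as the reporter screen.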

[10] = p53 small molecule agonists, cell-based qHTS assay (AID 1963582; active = well fitted activation curve with a large enough effect in the signal ratio in the repeat runs, not every such curve was filed as active; the % refers to the signal ratio)
How it was run: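 16 h compound exposure (37 C) of p53 response element–bla cells, preceded by 5 h recovery at 37 C/5% CO2; read-out via LiveBLAzer B/G FRET substrate, 2 h RT, fluorescence intensity.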

[11] = target: 5-hydroxytryptamine receptor 2A (Homo sapiens) (UniProt P28223); assay: 5-hydroxytryptamine receptor 2A (HTR2A) small molecule antagonists, cell-based qHTS assay (AID 1963586); also: nearly all actives have a fitted effect of over 45% in size
5-hydroxytryptamine receptor 2A (Homo sapiens), sequence (P28223 whole entry, looked up): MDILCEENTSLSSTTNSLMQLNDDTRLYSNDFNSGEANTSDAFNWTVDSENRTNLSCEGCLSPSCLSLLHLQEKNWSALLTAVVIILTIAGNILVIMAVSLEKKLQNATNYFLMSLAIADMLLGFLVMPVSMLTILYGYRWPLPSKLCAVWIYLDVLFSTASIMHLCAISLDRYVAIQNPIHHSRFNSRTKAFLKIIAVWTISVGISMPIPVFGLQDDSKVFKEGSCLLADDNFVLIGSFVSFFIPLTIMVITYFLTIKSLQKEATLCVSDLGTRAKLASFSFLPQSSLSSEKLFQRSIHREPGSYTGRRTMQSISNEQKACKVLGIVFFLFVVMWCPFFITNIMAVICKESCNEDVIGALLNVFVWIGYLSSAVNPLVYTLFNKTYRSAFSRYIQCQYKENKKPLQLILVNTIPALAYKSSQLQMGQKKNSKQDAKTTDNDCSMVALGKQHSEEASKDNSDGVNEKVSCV
How it was run: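 CHO cells stably expressing human HTR2A were plated for 18 h at 37 C, then loaded with calcium dye for 1 h. Compounds were preincubated 5 min at room temperature before DOI (4 nM solution) was added. Kinetic fluorescence was read for 3 min.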

[12] = target: 5-hydroxytryptamine receptor 2A (Homo sapiens) (UniProt P28223); assay: 5-hydroxytryptamine receptor 2A (HTR2A) small molecule agonists, cell-based qHTS assay (AID 1963587); also: nearly all actives have a fitted effect of over 30% in size; also: potency is read from the fitted curve at half-maximal effect
How it was run: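 Kinetic calcium-flux fluorescence (2 min, 1 sec intervals) after compound addition in agonist mode. HTR2A-CHO cells were cultured 18 h, then dye-loaded 1 h at 37 C.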

[13] = target: Muscarinic acetylcholine receptor M1 (Homo sapiens) (UniProt P11229); assay: Cholinergic receptor muscarinic 1 (CHRM1) small molecule agonists, cell-based qHTS assay (AID 1963589); also: nearly all actives have a fitted effect of over 35% in size
Muscarinic acetylcholine receptor M1 (Homo sapiens), sequence (P11229 whole entry, looked up): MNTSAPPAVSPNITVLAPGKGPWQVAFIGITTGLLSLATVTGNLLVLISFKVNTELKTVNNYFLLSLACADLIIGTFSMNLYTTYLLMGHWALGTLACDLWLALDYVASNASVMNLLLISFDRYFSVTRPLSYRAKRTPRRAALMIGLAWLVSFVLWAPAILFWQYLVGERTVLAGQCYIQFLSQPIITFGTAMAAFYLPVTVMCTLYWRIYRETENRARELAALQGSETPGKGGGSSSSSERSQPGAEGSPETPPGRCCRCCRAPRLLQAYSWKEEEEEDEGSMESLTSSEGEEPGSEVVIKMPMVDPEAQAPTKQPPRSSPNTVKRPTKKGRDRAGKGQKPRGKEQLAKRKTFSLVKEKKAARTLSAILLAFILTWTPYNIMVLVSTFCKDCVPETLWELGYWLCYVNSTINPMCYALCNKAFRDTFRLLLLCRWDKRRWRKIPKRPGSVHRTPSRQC
How it was run: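 Homogeneous fluorescence calcium flux, agonist mode. Human M1-expressing CHO cells; compound dosed at 15 concentrations, three independent runs; signal sampled every 1 sec.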

[14] = cAMP Responsive Elements (CRE) small molecule agonists, cell-based qHTS assay (AID 1963590)
How it was run: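 HEK 293T cells stably bearing CRE-bla were plated at 2,000 cells per well and rested 18 h. Compounds, positive controls or DMSO were added for 3 h at 37 C. LiveBLAzer B/G substrate was then loaded for 2 h at room temperature.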

[15] = cAMP Responsive Elements (CRE) small molecule antagonists, cell-based qHTS assay (AID 1963591; active = well fitted inhibition curve with a large enough effect in the signal ratio in the repeat runs, not every such curve was filed as active; the % refers to the signal ratio)
How it was run: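 First, CRE-bla HEK293T cells settled 18 h at 37 C. Next, compound and 0.25 uM final NKH477 were applied for 3 h. Last, LiveBLAzer B/G substrate was loaded for 2 h at room temperature.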

[16] = target: Beta-2 adrenergic receptor (Homo sapiens) (UniProt P07550); assay: Adrenergic beta2 receptor (ADRB2) small molecule antagonists, cell-based qHTS assay (AID 1963592); also: series mostly up to about 92 µM; nearly all actives have a fitted effect of over 50% in size
Beta-2 adrenergic receptor (Homo sapiens), sequence (P07550 whole entry, looked up): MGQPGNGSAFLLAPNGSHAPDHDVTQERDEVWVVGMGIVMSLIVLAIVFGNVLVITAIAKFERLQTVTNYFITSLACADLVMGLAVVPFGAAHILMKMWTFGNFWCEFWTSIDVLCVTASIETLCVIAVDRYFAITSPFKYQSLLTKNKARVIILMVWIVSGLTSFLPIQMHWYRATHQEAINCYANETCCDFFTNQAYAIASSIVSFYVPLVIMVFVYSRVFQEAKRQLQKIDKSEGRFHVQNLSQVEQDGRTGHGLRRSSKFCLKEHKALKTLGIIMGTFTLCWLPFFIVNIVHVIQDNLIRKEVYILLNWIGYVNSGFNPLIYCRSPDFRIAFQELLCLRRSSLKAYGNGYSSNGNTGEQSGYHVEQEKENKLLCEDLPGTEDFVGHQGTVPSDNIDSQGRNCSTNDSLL
How it was run: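 Assay format: CHO-ADRB2 cells, 18-20hr seeding at 37C/5% CO2, then compound plus 1nM isoproterenol agonist mix for 0.5hr RT. Homogeneous time-resolved fluorescence cAMP detection after 1hr, expressed as 665/615 nm ratio.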

[17] = target: Beta-2 adrenergic receptor (Homo sapiens) (UniProt P07550); assay: Adrenergic beta2 receptor (ADRB2) small molecule agonists, cell-based qHTS assay (AID 1963593);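 also: CHO cells stably overexpressing human ADRB2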
How it was run: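 CHO cells stably over-expressing ADRB2 were plated overnight at 37C, then dosed with compounds plus a stimulation mix containing 100uM IBMX and 25uM Ro-20-1724 for 0.5hr at room temperature. cAMP was measured by HTRF competition, 1hr.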

[18] = target: D(2) dopamine receptor (Homo sapiens) (UniProt P14416); assay: Dopamine D2 receptor (DRD2) small molecule agonists, cell-based qHTS assay (AID 1963594); also: nearly all actives have a fitted effect of over 35% in size
D(2) dopamine receptor (Homo sapiens), sequence (P14416 whole entry, looked up): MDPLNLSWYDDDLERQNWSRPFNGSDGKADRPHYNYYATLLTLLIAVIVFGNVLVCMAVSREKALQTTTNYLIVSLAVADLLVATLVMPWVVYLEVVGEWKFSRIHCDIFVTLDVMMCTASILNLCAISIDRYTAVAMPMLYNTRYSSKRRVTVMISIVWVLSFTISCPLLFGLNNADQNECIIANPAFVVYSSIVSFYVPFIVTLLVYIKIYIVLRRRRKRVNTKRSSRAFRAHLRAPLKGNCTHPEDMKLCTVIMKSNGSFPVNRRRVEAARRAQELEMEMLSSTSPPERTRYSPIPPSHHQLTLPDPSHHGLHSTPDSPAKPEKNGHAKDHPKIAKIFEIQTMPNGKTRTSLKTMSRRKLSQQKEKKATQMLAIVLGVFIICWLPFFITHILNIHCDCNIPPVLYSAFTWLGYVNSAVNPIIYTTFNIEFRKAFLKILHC
How it was run: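 cAMP accumulation in DRD2-HEK293 cells measured by HTRF after 1 h detection; compounds added 10 min before NKH477 (200nM […]) forskolin-analogue stimulation, 30 min at room temperature, with Ro20-1724 present at 0.1 mM final.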

[19] = target: D(2) dopamine receptor (Homo sapiens) (UniProt P14416); assay: Dopamine D2 receptor (DRD2) small molecule antagonists, cell-based qHTS assay (AID 1963595; active = well fitted inhibition curve with a large enough effect in the signal ratio in the repeat runs, with a control signal flat; the % refers to the signal ratio)
How it was run: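 In this cell-based antagonist screen, compounds act for 10 min at room temperature before a 30 min challenge with 12 nM quinpirole and 200 nM NKH477. cAMP is quantified by HTRF competition in DRD2-HEK293 cells containing 0.1 mM Ro20-1724.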

[20] = target: Muscarinic acetylcholine receptor M1 (Homo sapiens) (UniProt P11229); assay: Cholinergic receptor muscarinic 1 (CHRM1) small molecule antagonists, cell-based qHTS assay (AID 1963588); also: nearly all actives have a fitted effect of over 40% in size; also: potency is read from the fitted curve at half-maximal effect
How it was run: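 Compounds were tested at 15 concentrations in three independent runs. Dye-loaded CHRM1-CHO cells were exposed 5 min at room temperature before stimulation by acetylcholine added at 50nM. Intracellular calcium was read kinetically on FDSS for 3 min.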

Measured: Potency

NCCOCCOCCN
inactive: [1] | [2] | [3] | [4] | [5] | [6] | [7] | [8] | [9] | [10] | [11] | [12] | [13] | [14] | [15] | [16] | [17] | [18] | [19]

CCC(C)c1nccnc1OC (stereo not drawn)
inactive: [1] | [2] | [3] | [4] | [5] | [6] | [7] | [8] | [9] | [10] | [11] | [12] | [20] | [13] | [14] | [15] | [17] | [18] | [19]

COc1ccc(C(=O)Nc2ccccc2)cc1[N+](=O)[O-]
inactive: [1] | [4] | [6] | [7] | [8] | [9] | [10] | [12] | [20] | [13] | [16] | [18] | [19]

COC(=O)N/N=C/c1c[n+]([O-])c2ccccc2[n+]1[O-]
inactive: [1] | [3] | [4] | [5] | [6] | [7] | [8] | [9] | [10] | [20] | [13] | [15] | [16] | [17] | [18] | [19]
active: [2] 19 µM | [12] 15.1 µM

C[C@H]1C[C@H]2[C@@H]3CCC4=CC(=O)C=C[C@]4(C)[C@H]3C(=O)C[C@]2(C)[C@@]1(O)C(=O)CO
inactive: [1] | [2] | [3] | [4] | [5] | [6] | [7] | [8] | [9] | [10] | [11] | [12] | [20] | [13] | [14] | [15] | [16] | [18] | [19]

CC(C)COC(=O)COc1cc(Cl)c(Cl)cc1Cl
inactive: [1] | [2] | [3] | [4] | [5] | [6] | [7] | [8] | [9] | [10] | [11] | [12] | [20] | [13] | [15] | [16] | [19]

C1=C\CC/C=C\CC/1
inactive: [1] | [2] | [3] | [4] | [5] | [6] | [7] | [8] | [9] | [10] | [12] | [20] | [13] | [14] | [15] | [16] | [17] | [18] | [19]

CSc1nc(NC2CC2)nc(NC(C)(C)C)n1
inactive: [1] | [2] | [3] | [4] | [5] | [6] | [7] | [8] | [9] | [10] | [11] | [20] | [13] | [14] | [16] | [18] | [19]

CC1(C)S[C@@H]2[C@H](N=CN3CCCCCC3)C(=O)N2[C@H]1C(=O)O
inactive: [1] | [2] | [3] | [4] | [5] | [6] | [7] | [8] | [9] | [10] | [11] | [20] | [13] | [14] | [15] | [16] | [18] | [19]

COc1cccc(-c2ccc(/C=C\CN3CCCCCC3)cc2Cl)c1
inactive: [2] | [3] | [4] | [5] | [6] | [7] | [9] | [10] | [11] | [13] | [16] | [17]
active: [1] 38.4 µM | [8] 40.6 µM | [20] 0.836 µM

CC(Oc1cc(Cl)ccc1Cl)C(=O)O (stereo not drawn)
inactive: [1] | [2] | [3] | [4] | [5] | [6] | [7] | [8] | [9] | [10] | [11] | [12] | [20] | [13] | [16] | [18] | [19]

Cc1cc(C)c(O)c(C(C)(C)C)c1
inactive: [1] | [2] | [3] | [4] | [5] | [6] | [7] | [8] | [9] | [10] | [13] | [15] | [16] | [17] | [18]

C=CC(C)(O)CCCC(C)CCCC(C)CCCC(C)C (stereo not drawn)
inactive: [1] | [2] | [3] | [4] | [5] | [6] | [7] | [8] | [9] | [10] | [11] | [12] | [20] | [13] | [14] | [15] | [16] | [18] | [19]

Nc1ccc(C(=O)OCC(O)CO)cc1 (stereo not drawn)
inactive: [1] | [2] | [3] | [4] | [5] | [6] | [7] | [8] | [9] | [10] | [11] | [20] | [13] | [14] | [15] | [16]

CCOC(=O)C1=NN(c2ccc(Cl)cc2Cl)C(C)(C(=O)OCC)C1 (stereo not drawn)
inactive: [1] | [4] | [5] | [6] | [7] | [8] | [9] | [11] | [12] | [13] | [14] | [16] | [18] | [19]

CN(C)CCc1c[nH]c2ccc(CS(=O)(=O)N3CCCC3)cc12
inactive: [1] | [2] | [3] | [4] | [5] | [6] | [7] | [8] | [9] | [10] | [20] | [13] | [14] | [15] | [16] | [17] | [19]
active: [12] 10.7 µM
